Screening data (PubChem BioAssay)
In the library only some 5% were active in any assay of this set; here they are far more common.
TSHR agonist – TSH receptor (human) agonism | HEK293-CNG-TSHR cells (CNG channel as cAMP sensor), membrane potential dye, cAMP | P16473 | Potency, µM (series often up to 57.1 µM), inactives show at the highest dose activation, most hits filed as activators | 0.48% of 73,000 active; active = well fitted activation curve with a large enough effect in the main read-out, with a control signal flat, not every such curve was filed as active; inconclusive = small, poorly fitted or top-dose-only effect, or a change in a side signal; inactive = no such curve, though single readings can be large or run the other way; % of control where 0% means no effect;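 note: the control signal comes from parental cells without the receptor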
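HEK 293 cells stably expressing TSHR and a modified CNG channel, with CNG-only parental cells as counterscreen, were preloaded 60 min at room temperature with membrane potential dye containing 100 uM RO 20-1724. Compound exposure was 30 min, and depolarization was read as fluorescence at 590 nm.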
Caspase-7 inhib – caspase-7 (human) inhibition, allosteric or competitive; recombinant caspase-7, Ac-DEVD-AFC fluorescence rate; 0.02% of 75,000 active; Potency, µM (doses to about 57.5 µM), for the others: top-dose activity change, negative = inhibition, most hits filed as inhibitors; P55210; active = well fitted inhibition curve with a large enough effect in the main read-out, with a control signal flat, not every such curve was filed as active; inconclusive = small, poorly fitted or top-dose-only effect, or a change in a side signal; note: % of control where 0% means no effect
Caspase-1 inhib – allosteric or competitive inhibitors of human caspase-1; P29466; Caspase-1 enzyme, Ac-WEHD-AFC fluorogenic rate; Potency, µM (series often up to 57.5 µM), for the others: at the highest dose activity change, negative = inhibition, most hits filed as inhibitors; 0.03% of 75,000 active;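 note: plate controls were vehicle for no effect and no substrate for full effect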
USP2a inh – inhibitors of human ubiquitin-specific protease USP2a; Potency, µM (doses to about 38.3 µM), for the others: at the top dose activity change, negative = inhibition, hits mostly inhibitors; USP2a enzymatic assay, qHTS inhibition; 0.1% of 60,000 active; O75604; note: nearly all actives have a fitted effect of over 60% in size
Target sequence (O75604 whole entry, looked up): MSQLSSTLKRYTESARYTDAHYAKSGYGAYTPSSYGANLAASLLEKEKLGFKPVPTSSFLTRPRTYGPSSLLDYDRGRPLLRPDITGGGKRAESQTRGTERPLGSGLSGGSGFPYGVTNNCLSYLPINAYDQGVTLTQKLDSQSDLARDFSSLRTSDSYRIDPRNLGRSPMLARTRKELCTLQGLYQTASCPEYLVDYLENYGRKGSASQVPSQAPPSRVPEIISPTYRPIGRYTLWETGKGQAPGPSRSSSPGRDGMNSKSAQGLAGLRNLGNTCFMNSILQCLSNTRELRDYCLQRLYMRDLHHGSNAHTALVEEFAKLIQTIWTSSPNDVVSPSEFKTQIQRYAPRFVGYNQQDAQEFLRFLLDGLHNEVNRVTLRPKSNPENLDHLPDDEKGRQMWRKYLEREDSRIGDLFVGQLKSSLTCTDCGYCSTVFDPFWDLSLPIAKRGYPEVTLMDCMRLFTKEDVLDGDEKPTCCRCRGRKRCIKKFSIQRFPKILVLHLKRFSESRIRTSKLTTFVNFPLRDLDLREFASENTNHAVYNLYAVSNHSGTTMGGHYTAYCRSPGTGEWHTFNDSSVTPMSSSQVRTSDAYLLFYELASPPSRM
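Inhibition is measured in a cell-free coupled assay with 20 nM USP2 core, 20 nM Ub-PLA2 and 20 uM NBD C6-HPC, 2.5 h incubation. Activity normalized to NEM control.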
CRE-bla Fsk – CRE-bla signaling modulation under forskolin stimulation | CHO CRE-bla reporter (cAMP response element driving beta-lactamase), forskolin EC10, beta-lactamase ratio | Potency, µM (series often up to 38.2 µM), for inactives: at the highest dose activity change, negative = inhibition, most hits filed as activators | 2.5% of 71,000 active; active = well fitted activation curve with a large enough effect in the signal ratio, with a control signal flat, not every such curve was filed as active; inconclusive = small, poorly fitted or top-dose-only effect, or effect the other way, or a change in a side signal; the % refers to the signal ratio; note: % of control where 0% means no effect
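qHTS titration format; CRE-bla CHO reporter; stimulus EC10 NKH 477, a water-soluble forskolin. Read: CCF4 460/530 nm ratio. Potency expressed as AC50 for activators or inhibitors.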
HEK293 cAMP ctrl – counter-screen for TSHR agonists: cAMP increase in parental HEK293; parental HEK293 CNG cAMP sensor, membrane potential fluorescence; Potency, µM (top dose mostly 57.1 µM), for inactives: at the highest dose activation, most hits filed as activators; 2.5% of 73,000 active; AID 938; note: % of control where 0% means no effect; nearly all actives have a fitted effect of over 55% in size
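Parental HEK 293 cells stably expressing a cAMP-gated CNG channel were loaded with membrane potential dye containing 100 uM RO 20-1724 for 60 min. Compound added for 30 min; depolarization read as fluorescence intensity at 590 nm.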
* hit, by the source's call; ? = inconclusive; nt = no result given; [ ] = dose if it differs, or a comment. Unless noted, calls come from the whole dose curve; as a rule, active = well fitted curve in the direction sought with a large enough effect; inconclusive = small, poorly fitted or top-dose-only effect, or another doubt; inactive = no such curve, though single readings can be large; an effect the other way counts as inactive or inconclusive. Potency is the fitted concentration of half-maximal effect.

SMILES	TSHR agonist	Caspase-7 inhib	Caspase-1 inhib	USP2a inh	CRE-bla Fsk	HEK293 cAMP ctrl
CCCCCc1cc(O)c2c(C)cc(=O)oc2c1	?	1%	-4%	7%[7.66 µM]	?	3.2µM*
CC(=O)c1cc2c(cc1NC(=O)c1cc(C)nn1-c1ccccc1)OCO2	?	-10%	-9%	nt	7.9µM*	?
COc1cccc(-c2nnc(SCc3ccc(C#N)cc3)n2Cc2ccco2)c1	?	0%	-2%	19%	-22%	6.3µM*
Cn1c2ccccc2c2nnc(SCN3C(=O)c4ccccc4C3=O)nc21	11%	4%	0%	9%	?	10%
COc1ccc(-c2nnc(SCc3ccccc3F)o2)cc1OC	?	-5%	-4%	1%	13µM*	?
Nc1nc(N)c2nn(-c3ccc(C(=O)O)cc3)nc2n1	-2%[11.4 µM]	0%[11.5 µM]	-2%[11.5 µM]	nt	-3%[7.6 µM]	-2%[11.4 µM]
Cc1c(C(=O)Nc2ccccc2)sc2nc(-c3ccccc3)cn12	?	-2%	0%	36%	-9%	32µM*
Brc1ccccc1-c1nnc(CSc2nncn2-c2ccccc2)o1	1%	-8%	1%	24%	-4%	0%
O=C1CC(c2cccc(Cl)c2)Cc2nc(N3CCOCC3)ncc21 (stereo unspecified)	?	0%	-1%	-4%	?	5µM*
Cn1c(C(=O)N2CCCC(C(=O)NCCCSC3CCCCC3)C2)cc2sccc21 (stereo unspecified)	?	-6%	-1%	3%	-9%	?
Cn1c(C(=O)N2COCC2(C)C)cc2c(=O)n3ccccc3nc21	?	?	nt	1%	10µM*	?
CCC1CCCCN1C(=O)Cn1c(=O)oc2ccccc21 (stereo unspecified)	2%	1%	-1%	4%	?	16%
Cn1c(=O)[nH]c(=O)c2c1nc(Br)n2CCOc1ccccc1	-1%	-5%	3%	3%	3.2µM*	-13%
CS(=O)(=O)Nc1cccc(-c2nc(N3CCOCC3)c3ccccc3n2)c1	nt	1%	1%	9%	2.5µM*	11%
COc1ccc(-n2ccnc2SCC(=O)Nc2ccccc2)cc1	?	0%	-2%	4%	-3%	3.2µM*
N#Cc1c(-c2cccs2)cc(-c2ccccn2)nc1N	5%	-1%	0%	-1%	-3%	7%
COc1ccc(CNc2nc(-c3cccc(NS(C)(=O)=O)c3)nc3ccccc23)c(OC)c1	?	-6%	-6%	?	?	?
CCC(SC1=Nc2ccccc2C2=NC(CC(C)C)C(=O)N12)C(=O)Nc1ccc2c(c1)OCO2 (stereo unspecified)	?	-7%	-6%	39%	?	16µM*
CC(C)OC(=O)CSc1nc(N)c(C#N)c(-c2cccs2)c1C#N	?	-3%	-1%	-1%	?	?
CCc1c(C)sc(NC(=O)c2cccs2)c1C(=O)OC(C)C	0%	?	?	nt	?	6%
CNc1ncnc2ccc(-c3cccc(OC)c3)cc12	10%	-5%	-3%	188%	?	21%
Cc1ccc(-c2cc3nc(C)cc(NCc4ccco4)n3n2)cc1	5%	-28%	nt	12%	13µM*	12%
CCOc1ccc2[nH]c(=O)c(C(c3nnnn3Cc3ccco3)N3CCCC(C)C3)cc2c1 (stereo unspecified)	?	-16%	-9%	236%	?	7.9µM*
Cc1ccc(C)c(Cn2nnc3c(=O)[nH]c(C4CCCN(C(=O)C5CCCCC5)C4)nc32)c1 (stereo unspecified)	?	-9%	-2%	32%	?	20µM*
N=C1CCC[C@@H]1C(=S)SCCC(N)=O	-3%[11.4 µM]	0%[11.5 µM]	-3%[11.5 µM]	nt	-5%[7.6 µM]	2%[11.4 µM]
SMILES	TSHR agonist	Caspase-7 inhib	Caspase-1 inhib	USP2a inh	CRE-bla Fsk	HEK293 cAMP ctrl
C#C[C@@]1(O)CC[C@H]2[C@H]3CCC4=Cc5oncc5C[C@]4(C)[C@@H]3CC[C@@]21C	29%	nt	nt	nt	17%	7%
CCOC(=O)OCC	-11%	1%	-3%	nt	-7%	2%
O=C(C1CCCCC1)N1CCCC(c2nc3c(nnn3Cc3ccccc3)c(=O)[nH]2)C1 (stereo unspecified)	?	-5%	-2%	90%	?	?
N=c1c(C(=O)NCc2ccco2)cc2c(=O)n3ccccc3nc2n1Cc1ccccc1	?	?	nt	39%	10µM*	-129%
COc1cccc(-c2nc(CS(=O)(=O)CC(=O)Nc3cccc(C)c3C)c(C)o2)c1	?	-2%	-2%	nt	?	25µM*
Nc1nc(-c2cccnc2)nc(N2CCCCC2)n1	4%	-1%	-1%	-9%	?	16%
CCOC(=O)C1CCN(c2ncnc3c2oc2ccc(Cl)cc23)CC1	?	-3%	1%	11%	?	25µM*
Cc1noc(C)c1COC(=O)c1cc(C)n(-c2ccccc2)c1C	?	5%	-2%	-14%	?	?
CCNc1ncc2nc(C)c(=O)n(CCc3ccccc3)c2n1	5%	-19%	-13%	163%	2µM*	24%
CC1(C)CC(N=C=O)CC(C)(CN=C=O)C1 (stereo unspecified)	-2%	-1%	0%	nt	-12%	24%
Brc1ccc(OCCOCCN2CCOCC2)cc1	25µM*	-1%	-2%	7%	0%	19%
CCCCN1CSC(=S)N(Cc2ccccc2)C1	-1%[11.4 µM]	1%[11.5 µM]	-2%[11.5 µM]	nt	?	5%[11.4 µM]
O[C@@H](c1cc([C@@]23C[C@H]4CC[C@@H]2C[C@H](C4)C3)nc2c(Cl)cc(Cl)cc12)[C@@H]1CCCCN1	-5%[11.4 µM]	0%[11.5 µM]	5%[11.5 µM]	nt	-5%[7.6 µM]	-8%[11.4 µM]
CC1=CC(=O)C2=C(C)CC[C@@H]3[C@H](OC(=O)[C@H]3C)[C@H]12	3%	nt	nt	nt	?	15%
Cc1cc(NC(=O)CCCS(=O)(=O)c2nc(-c3cccs3)cc(C(F)(F)F)n2)no1	10%	2%	-2%	-5%	?	6%
c1ccc(Nc2c3c(nc4ncnn24)CCC3)cc1	12%	0%	-2%	-2%	?	-1%
CCCCC[C@@H](O)[C@@H]1C(=O)O[C@@H](C)[C@@H](O)\C=C/C=C\C=C/C=C\C=C(\C)[C@H](O)C[C@H](O)C[C@H](O)C[C@H](O)C[C@H](O)C[C@H](O)C[C@@H]1O	nt	nt	nt	nt	-3%[7.6 µM]	-3%[11.4 µM]
CCOC(=O)CCN1C(=O)[C@H]2[C@H]3[C@H](O)[C@H](O)C/C(=N/O[C@@H]4O[C@@H](COC(C)=O)[C@@H](OC(C)=O)[C@@H](OC(C)=O)[C@H]4OC(C)=O)[C@@H]3CC[C@@H]2C1=O	18%[11.4 µM]	-6%[11.5 µM]	0%[11.5 µM]	nt	nt	4%[11.4 µM]
